# Experimental data reported in PubChem BioAssay (NCATS).
# The other results are listed elsewhere or left out. Entries that show only a call come without a potency. Inconclusive results are not listed. Activity calls are given as the source filed them. Calls follow the shape of the full dose curve.
# Target: Papain (Carica papaya) (UniProt P00784)
# Experiment: Selectivity profile for inhibitors of NSP2Pro chikungunya virus (CHIKV): Papain Counterscreen (AID 1964104)
# Settings: purified papain protease activity, enzymatic inhibition; series mostly up to 51 µM
# Text: PI: Natalia J. Martinez Ph.D.
# National Center for Advancing Translational Sciences (NCATS),
# National Institute of Health (NIH), Rockville, Maryland
# Chikungunya virus (CHIKV) is a mosquito-borne RNA virus that has emerged as one of the most important global arboviral threats in the last decade. Although the first CHIKV vaccine has recently been FDA approved for use in healthy adults at increased risk, to date, there are no available antiviral drugs for CHIKV infection. CHIKV nsP2 protease plays a crucial role in the processing of the viral polypeptide precursor to release enzymes required for viral replication, thus making it a promising drug target for antiviral discovery. Here, we established a high-throughput pipeline to identify small molecule inhibitors of nsP2 proteolytic activity. The pipeline is composed of a suite of 1,536-well in vitro assays to support quantitative high-throughput (qHTS) screening campaigns. Specifically, we developed a fluorescence resonance energy transfer (FRET)-based assay using a fluorogenic peptide substrate encompassing an endogenous cleavage site and purified recombinant protease domain (nsP2pro). Using this assay, we interrogated ~37,000 small molecules, including those in drug repurposing libraries as well as chemically diverse and medicinal chemistry-friendly compounds. Hits were selected for follow-up validation against full-length nsP2 and an additional peptide. FRET-based 1,536-well assays for papain, hepatitis C virus NS3-4A, and human furin proteases were implemented to characterize compound selectivity. […] Novel compounds were identified to be potential nsP2 inhibitors and molecular docking analyses were performed to explain the binding mode of selected hits. In vitro antiviral activity was evaluated for a subset of compounds using a high-throughput CHIKV infection assay. To our knowledge, the pipeline presented here is unprecedented for CHIKV antiviral discovery research.
# PROTOCOL TABLE (as described by Inglese J, Shamu CE and Guy RK. 2007)
# SEQUENCE No. (e.g., 1, 2, 3, etc.); […] (e.g., Cells, Incubation, Reagent, etc.); VALUE; DESCRIPTION.
# 1a; Reagent; 3 uL; Papain in assay buffer.
# 1b; Reagent; 3uL; Assay buffer
# 2; Compound; 17 nL; Echo 655 acoustic dispenser (Beckman Coulter).
# 3; Incubation; 15 min; room temperature in the dark.
# 4: Reagent; 1 uL; Z-FR-AMC in assay buffer.
# 5; Incubation; 15 sec, 271g; centrifugation.
# 6; Detection; Fluorescence; time 0, Viewlux microplate reader (PerkinElmer) 355 nm excitation, 460 nm emission
# 7; Incubation; 10 min; room temperature
# 8; Detection; Fluorescence; time 10; ViewLux microplate reader (PerkinElmer), 355 nm excitation, 460 nm emission.
# NOTES (numbers refer to sequence numbers above).
# 1a. Medium-binding black solid-bottom Greiner plates (cat. 789176-F). Dispense 3 uL of 1.33X papain in assay buffer (100 mM sodium acetate, pH 5.5, 5 mM dl-cysteine, 0.01% Tween-20 v/v) to columns 1, 2, 5-48 via Wako/Kalypsys dispenser. Papain (cat. P4762, Sigma) was dispensed to produce 5 nM final concentration. Enzyme solution kept on ice during experiment. Prepare papain as 50% glycerol (v/v) at final concentration of 10 mg/mL (427 uM, 100 U/mL). Sources: microplates (Greiner 789176-F), papain (Sigma P4762), sodium acetate (Bioworld 40120009-2), cysteine (Sigma 861677), Tween-20 (Sigma P1379), water (GIBCO 10977-015; Gibco).
# 1b. Dispense 3 uL of assay buffer (100 mM sodium acetate, pH 5.5, 5 mM dl-cysteine, 0.01% Tween-20 v/v) to columns 3 and 4 via Wako/Kalypsys dispenser. Assay buffer solution kept on ice during experiment.
# 2. Compound addition by single pin transfer (17 nL) using Wako pintool. Compound solutions in source plate: 169 nM to 10 mM DMSO stock solutions. Final concentrations: 0.664 nM to 39.2 uM, respectively. Final DMSO concentration: 0.5% (v/v).
# 3. RT incubation. Kalypsys lids used as microplate coverings. Protected from light.
# 4. […]
# Potency is read from the fitted curve at half-maximal effect.
# Papain (Carica papaya), sequence (P00784 whole entry, looked up): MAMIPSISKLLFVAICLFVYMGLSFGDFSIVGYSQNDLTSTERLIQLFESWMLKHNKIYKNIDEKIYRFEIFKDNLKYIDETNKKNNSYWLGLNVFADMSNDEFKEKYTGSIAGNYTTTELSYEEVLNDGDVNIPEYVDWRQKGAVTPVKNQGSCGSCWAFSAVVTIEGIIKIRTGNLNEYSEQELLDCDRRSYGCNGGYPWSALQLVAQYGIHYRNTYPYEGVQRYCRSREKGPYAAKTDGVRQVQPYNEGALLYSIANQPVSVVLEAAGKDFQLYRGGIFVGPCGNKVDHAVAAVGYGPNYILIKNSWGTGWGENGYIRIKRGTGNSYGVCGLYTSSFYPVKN
row,Compound,Potency
1,COC([CH2][Hg])CNC(=O)c1ccccc1OCC(=O)O (stereo unspecified),inactive
2,Cc1ccc(N[S+](=O)([O-])c2cc3c(cc2N[C@@H](C)CO)NC(=O)CC3)cc1N[C@@H](C)CO,inactive
3,Cn1nnnc1Sc1ncnc2n[nH]c(-c3cccc(S(C)(=O)=O)c3)c12,inactive
4,CCc1ccccc1NC(=O)c1cnn(-c2ccc(F)cc2)c1C1CCNCC1,inactive
5,Cc1c(S(=O)(=O)O)oc2c1C(=O)C(=O)c1c-2ccc2c1CCCC2(C)C,18.3 µM (active)
6,CCOc1ccc(NC(=O)c2c(NC(=O)Cc3ccccc3)sc3c2CCC(C)C3)cc1 (stereo unspecified),inactive
7,C[C@@H]1[C@H](O)[C@@H]2OC(=O)C3=C2[C@H](CCC3)[C@@]12C[C@@H](c1ccoc1)OC2=O,inactive
8,C[C@@H]1C[C@@H](O)[C@@]23CO[C@]2(CO)C[C@@H](O)CC3[C@@]12CC(c1ccoc1)OC2=O (stereo partly specified),inactive
9,CCC(C)C(=O)OC1C(C)C2(O)C(C=C(CO)CC3(O)C(=O)C(C)=CC32)C2C(C)(C)C12OC(=O)C(C)C (stereo unspecified),inactive
10,CCOc1ccc(NC(=O)c2c(NC(=O)Cc3ccccc3)sc3c2CCCCC3)cc1,inactive
11,CCOc1ccc(N(Cc2ccccc2)C(=O)c2nc(S(C)(=O)=O)ncc2Cl)cc1,inactive
12,CO[C@]1(NC(=O)CSC(F)F)C(=O)N2C(C(=O)O)=C(CSc3nnnn3CCO)CO[C@H]21,6.51 µM (active)
13,C[C@@H]1O[C@@H](O[C@@H]2[C@@H](O)[C@H](OCCc3ccc(O)c(O)c3)O[C@H](CO[C@@H]3O[C@H](CO)[C@@H](O)[C@H](O)[C@H]3O)[C@H]2OC(=O)/C=C/c2ccc(O)c(O)c2)[C@H](O)[C@H](O)[C@H]1O,inactive
14,O=C(O)c1cccc(-n2[nH]c(-c3ccccc3)cc2=O)c1,inactive
15,CC(=O)N[C@@H](C(=O)O[C@H]1CCC(C)(C)[C@@H]2CCC3=C(COC3=O)[C@@]12C)C(C)C,inactive
16,Oc1ccc(OC2CCCCO2)cc1 (stereo unspecified),inactive
